# Laboratory results as given in paper PMC7862700, “An all-to-all approach to the identification of sequence-specific readers for epigenetic DNA modifications on cytosine”.
# What was measured:
# Assay in all cases: DAPPL (digital affinity profiling via proximity ligation, sequencing); 10 mM Tris-HCl pH 7.5, 50 mM NaCl, 1 mM DTT, 4% glycerol, room temperature, 30 min; GST-TFs on glutathione beads, 16-mer random dsDNA library, 0.1% formaldehyde crosslink after washing; high values mean tight binding
# [1] = target: ETV5 (Homo sapiens, UniProt P41161 1-510); settings: protein: recombinant; tags: N-terminal GST; dsDNA, one strand shown
# ETV5, sequence (P41161 whole entry, the tested form may be a part): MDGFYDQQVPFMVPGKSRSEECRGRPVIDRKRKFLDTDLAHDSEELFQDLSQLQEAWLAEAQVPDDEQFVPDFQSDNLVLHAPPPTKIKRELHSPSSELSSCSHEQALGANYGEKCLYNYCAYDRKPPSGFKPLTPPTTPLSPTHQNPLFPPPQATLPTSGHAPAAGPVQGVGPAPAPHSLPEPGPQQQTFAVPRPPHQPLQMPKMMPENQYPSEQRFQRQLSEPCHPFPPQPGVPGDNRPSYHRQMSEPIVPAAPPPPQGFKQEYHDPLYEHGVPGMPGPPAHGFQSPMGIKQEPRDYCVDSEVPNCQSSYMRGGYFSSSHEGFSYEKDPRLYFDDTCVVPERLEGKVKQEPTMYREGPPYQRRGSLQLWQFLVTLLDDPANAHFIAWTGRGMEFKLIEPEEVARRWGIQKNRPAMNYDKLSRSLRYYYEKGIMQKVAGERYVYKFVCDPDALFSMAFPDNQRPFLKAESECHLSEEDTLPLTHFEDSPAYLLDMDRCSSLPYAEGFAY
# In short: (§1)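 Binding signal is given per hexamer as its read frequency for a factor divided by its frequency in the tag-only sample. GST-fused human transcription factors were expressed in yeast, captured on glutathione beads, barcoded with DNA and pooled with that sample, then incubated with 200 nmole of a 16-mer random double-stranded DNA library in Tris/NaCl/DTT/glycerol buffer for 30 min at room temperature. The pools were then washed, crosslinked, proximity-ligated, amplified by PCR and sequenced on an Illumina NextSeq500.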
# [2] = target: T1, SPDEF (Homo sapiens, UniProt O95238 1-335); settings: protein: recombinant; tags: N-terminal GST; dsDNA, one strand shown
# T1 sequence: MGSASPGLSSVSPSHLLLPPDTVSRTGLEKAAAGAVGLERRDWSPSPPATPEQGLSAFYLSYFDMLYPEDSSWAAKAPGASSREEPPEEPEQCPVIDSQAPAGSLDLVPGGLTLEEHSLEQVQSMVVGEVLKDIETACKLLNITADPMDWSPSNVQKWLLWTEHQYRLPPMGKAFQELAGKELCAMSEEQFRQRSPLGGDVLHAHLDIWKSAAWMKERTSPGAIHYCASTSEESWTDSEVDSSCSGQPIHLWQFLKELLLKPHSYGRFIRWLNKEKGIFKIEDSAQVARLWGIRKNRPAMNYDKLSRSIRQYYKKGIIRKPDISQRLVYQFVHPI
# In short: as §1
# [3] = target: T2, ELF5 (Homo sapiens, UniProt Q9UKW6-2 1-255); settings: protein: recombinant; tags: N-terminal GST; dsDNA, one strand shown
# T2 sequence: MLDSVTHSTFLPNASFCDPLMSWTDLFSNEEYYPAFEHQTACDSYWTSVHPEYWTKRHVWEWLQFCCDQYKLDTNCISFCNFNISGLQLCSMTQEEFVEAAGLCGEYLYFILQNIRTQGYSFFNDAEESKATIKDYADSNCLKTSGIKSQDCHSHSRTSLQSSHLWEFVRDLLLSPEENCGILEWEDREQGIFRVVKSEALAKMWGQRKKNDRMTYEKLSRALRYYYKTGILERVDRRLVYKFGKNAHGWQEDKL
# In short: as §1
# [4] = target: SPI1 (Homo sapiens, UniProt P17947 1-270); settings: protein: recombinant; tags: N-terminal GST; dsDNA, one strand shown
# In short: as §1
# [5] = target: T3, FEV (Homo sapiens, UniProt Q99581 1-238); settings: protein: recombinant; tags: N-terminal GST; dsDNA, one strand shown
# T3 sequence: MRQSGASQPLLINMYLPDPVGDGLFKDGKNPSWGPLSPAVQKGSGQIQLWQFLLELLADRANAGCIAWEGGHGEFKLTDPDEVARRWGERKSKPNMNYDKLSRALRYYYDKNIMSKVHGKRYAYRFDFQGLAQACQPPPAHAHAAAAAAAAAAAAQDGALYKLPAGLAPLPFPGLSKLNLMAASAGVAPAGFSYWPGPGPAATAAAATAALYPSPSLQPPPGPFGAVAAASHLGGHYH
# In short: as §1
# [6] = target: HSF1 (Homo sapiens, UniProt Q00613 1-529); settings: protein: recombinant; tags: N-terminal GST; chain copies: 3; dsDNA, one strand shown
# HSF1, sequence (Q00613 whole entry): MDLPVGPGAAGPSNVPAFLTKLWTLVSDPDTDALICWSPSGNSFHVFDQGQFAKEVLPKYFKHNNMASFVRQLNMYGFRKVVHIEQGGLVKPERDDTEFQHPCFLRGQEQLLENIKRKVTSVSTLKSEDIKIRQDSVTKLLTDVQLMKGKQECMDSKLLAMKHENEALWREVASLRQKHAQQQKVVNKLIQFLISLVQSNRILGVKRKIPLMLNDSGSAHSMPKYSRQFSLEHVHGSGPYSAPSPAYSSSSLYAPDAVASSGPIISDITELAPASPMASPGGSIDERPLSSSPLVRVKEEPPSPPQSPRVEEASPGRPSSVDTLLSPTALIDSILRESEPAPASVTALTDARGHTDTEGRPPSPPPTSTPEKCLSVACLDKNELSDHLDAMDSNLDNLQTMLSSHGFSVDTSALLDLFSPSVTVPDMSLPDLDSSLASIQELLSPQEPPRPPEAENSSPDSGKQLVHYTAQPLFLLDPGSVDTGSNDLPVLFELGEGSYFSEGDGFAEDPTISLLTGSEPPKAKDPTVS
# In short: as §1
# [7] = target: CRX (Homo sapiens, UniProt O43186 1-299); settings: protein: recombinant; tags: N-terminal GST; dsDNA, one strand shown
# CRX, sequence (O43186 whole entry): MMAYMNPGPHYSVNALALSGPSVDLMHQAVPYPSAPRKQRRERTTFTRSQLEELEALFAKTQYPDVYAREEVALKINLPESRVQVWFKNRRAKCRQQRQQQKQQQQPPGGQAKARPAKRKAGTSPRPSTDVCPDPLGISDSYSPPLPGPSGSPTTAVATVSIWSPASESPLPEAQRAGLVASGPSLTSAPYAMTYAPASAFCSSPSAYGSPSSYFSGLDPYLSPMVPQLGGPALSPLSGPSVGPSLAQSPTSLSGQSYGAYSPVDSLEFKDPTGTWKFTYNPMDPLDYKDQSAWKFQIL
# In short: as §1
sequence,measurement,setting,value
CTGTAG,binding signal,[1],"1.02 fold enrichment (6-mer frequency, TF over GST control)"
same,binding signal,[2],"1.03 fold enrichment (6-mer frequency, TF over GST control)"
same,binding signal,[3],"1.01 fold enrichment (6-mer frequency, TF over GST control)"
TGGTCG,binding signal,[1],"1.06 fold enrichment (6-mer frequency, TF over GST control)"
TGAAGC,binding signal,[1],"1.01 fold enrichment (6-mer frequency, TF over GST control)"
GCGTAT,binding signal,[1],"1.05 fold enrichment (6-mer frequency, TF over GST control)"
AACTGT,binding signal,[1],"1 fold enrichment (6-mer frequency, TF over GST control)"
AGTTAC,binding signal,[1],"1.05 fold enrichment (6-mer frequency, TF over GST control)"
ATAAGA,binding signal,[4],"1.13 fold enrichment (6-mer frequency, TF over GST control)"
same,binding signal,[5],"1.01 fold enrichment (6-mer frequency, TF over GST control)"
same,binding signal,[6],"1.54 fold enrichment (6-mer frequency, TF over GST control)"
same,binding signal,[7],"1.97 fold enrichment (6-mer frequency, TF over GST control)"
same,binding signal,[2],"1.15 fold enrichment (6-mer frequency, TF over GST control)"
same,binding signal,[3],"1.02 fold enrichment (6-mer frequency, TF over GST control)"
AGATCT,binding signal,[6],"1.47 fold enrichment (6-mer frequency, TF over GST control)"
same,binding signal,[7],"1.33 fold enrichment (6-mer frequency, TF over GST control)"
GCTAAG,binding signal,[6],"1.13 fold enrichment (6-mer frequency, TF over GST control)"
same,binding signal,[7],"1.75 fold enrichment (6-mer frequency, TF over GST control)"
same,binding signal,[2],"1.11 fold enrichment (6-mer frequency, TF over GST control)"
same,binding signal,[3],"1.01 fold enrichment (6-mer frequency, TF over GST control)"
TGGATA,binding signal,[5],"1.03 fold enrichment (6-mer frequency, TF over GST control)"
same,binding signal,[6],"1.2 fold enrichment (6-mer frequency, TF over GST control)"
same,binding signal,[7],"1.34 fold enrichment (6-mer frequency, TF over GST control)"
same,binding signal,[2],"1.06 fold enrichment (6-mer frequency, TF over GST control)"
same,binding signal,[3],"1.04 fold enrichment (6-mer frequency, TF over GST control)"
TGAATC,binding signal,[4],"1.11 fold enrichment (6-mer frequency, TF over GST control)"
same,binding signal,[6],"1.03 fold enrichment (6-mer frequency, TF over GST control)"
same,binding signal,[7],"1.08 fold enrichment (6-mer frequency, TF over GST control)"
same,binding signal,[2],"1.11 fold enrichment (6-mer frequency, TF over GST control)"
GCTAGT,binding signal,[4],"1.13 fold enrichment (6-mer frequency, TF over GST control)"
same,binding signal,[5],"1.03 fold enrichment (6-mer frequency, TF over GST control)"
same,binding signal,[6],"1.12 fold enrichment (6-mer frequency, TF over GST control)"
same,binding signal,[2],"1.07 fold enrichment (6-mer frequency, TF over GST control)"
TTAAGA,binding signal,[4],"1.03 fold enrichment (6-mer frequency, TF over GST control)"
same,binding signal,[5],"1.01 fold enrichment (6-mer frequency, TF over GST control)"
same,binding signal,[6],"1.95 fold enrichment (6-mer frequency, TF over GST control)"
same,binding signal,[7],"2.97 fold enrichment (6-mer frequency, TF over GST control)"
same,binding signal,[2],"1.06 fold enrichment (6-mer frequency, TF over GST control)"
TGAAGA,binding signal,[6],"1.09 fold enrichment (6-mer frequency, TF over GST control)"
same,binding signal,[7],"1 fold enrichment (6-mer frequency, TF over GST control)"
TCTAGA,binding signal,[6],"6.17 fold enrichment (6-mer frequency, TF over GST control)"
same,binding signal,[7],"2.19 fold enrichment (6-mer frequency, TF over GST control)"
CCCCAG,binding signal,[4],"1.04 fold enrichment (6-mer frequency, TF over GST control)"
same,binding signal,[6],"1.03 fold enrichment (6-mer frequency, TF over GST control)"
CGTCTG,binding signal,[4],"1.06 fold enrichment (6-mer frequency, TF over GST control)"
same,binding signal,[5],"1.03 fold enrichment (6-mer frequency, TF over GST control)"
same,binding signal,[6],"1.01 fold enrichment (6-mer frequency, TF over GST control)"
same,binding signal,[2],"1.05 fold enrichment (6-mer frequency, TF over GST control)"
TAGACT,binding signal,[4],"1 fold enrichment (6-mer frequency, TF over GST control)"
same,binding signal,[6],"1.32 fold enrichment (6-mer frequency, TF over GST control)"
same,binding signal,[7],"1.27 fold enrichment (6-mer frequency, TF over GST control)"
CTTAAG,binding signal,[4],"1 fold enrichment (6-mer frequency, TF over GST control)"
same,binding signal,[5],"1.05 fold enrichment (6-mer frequency, TF over GST control)"
same,binding signal,[6],"1.7 fold enrichment (6-mer frequency, TF over GST control)"
same,binding signal,[7],"2.69 fold enrichment (6-mer frequency, TF over GST control)"
same,binding signal,[2],"1.04 fold enrichment (6-mer frequency, TF over GST control)"
same,binding signal,[3],"1.09 fold enrichment (6-mer frequency, TF over GST control)"
TAAAGG,binding signal,[4],"1.03 fold enrichment (6-mer frequency, TF over GST control)"
same,binding signal,[5],"1.02 fold enrichment (6-mer frequency, TF over GST control)"
same,binding signal,[6],"1.15 fold enrichment (6-mer frequency, TF over GST control)"
same,binding signal,[7],"1.56 fold enrichment (6-mer frequency, TF over GST control)"
same,binding signal,[3],"1.1 fold enrichment (6-mer frequency, TF over GST control)"
TTGCCA,binding signal,[4],"1.07 fold enrichment (6-mer frequency, TF over GST control)"
same,binding signal,[5],"1.11 fold enrichment (6-mer frequency, TF over GST control)"
same,binding signal,[6],"1.01 fold enrichment (6-mer frequency, TF over GST control)"
same,binding signal,[7],"1.06 fold enrichment (6-mer frequency, TF over GST control)"
same,binding signal,[2],"1.14 fold enrichment (6-mer frequency, TF over GST control)"
same,binding signal,[3],"1.04 fold enrichment (6-mer frequency, TF over GST control)"
CTAGAA,binding signal,[6],"6.29 fold enrichment (6-mer frequency, TF over GST control)"
same,binding signal,[7],"2.13 fold enrichment (6-mer frequency, TF over GST control)"
same,binding signal,[2],"1.01 fold enrichment (6-mer frequency, TF over GST control)"
CTAGCC,binding signal,[4],"1.1 fold enrichment (6-mer frequency, TF over GST control)"
same,binding signal,[6],"1.05 fold enrichment (6-mer frequency, TF over GST control)"
same,binding signal,[2],"1.02 fold enrichment (6-mer frequency, TF over GST control)"
AGTCTC,binding signal,[4],"1.07 fold enrichment (6-mer frequency, TF over GST control)"
same,binding signal,[6],"1 fold enrichment (6-mer frequency, TF over GST control)"
TCGAGC,binding signal,[6],"1.46 fold enrichment (6-mer frequency, TF over GST control)"
same,binding signal,[7],"1.01 fold enrichment (6-mer frequency, TF over GST control)"
same,binding signal,[2],"1.08 fold enrichment (6-mer frequency, TF over GST control)"
CGTTTA,binding signal,[4],"1.06 fold enrichment (6-mer frequency, TF over GST control)"
same,binding signal,[5],"1.09 fold enrichment (6-mer frequency, TF over GST control)"
same,binding signal,[6],"1.06 fold enrichment (6-mer frequency, TF over GST control)"
same,binding signal,[7],"1.19 fold enrichment (6-mer frequency, TF over GST control)"
same,binding signal,[2],"1.14 fold enrichment (6-mer frequency, TF over GST control)"
same,binding signal,[3],"1.07 fold enrichment (6-mer frequency, TF over GST control)"
GATCAA,binding signal,[6],"1.25 fold enrichment (6-mer frequency, TF over GST control)"
same,binding signal,[7],"1.52 fold enrichment (6-mer frequency, TF over GST control)"
same,binding signal,[2],"1.05 fold enrichment (6-mer frequency, TF over GST control)"
